In PubChem BioAssay (Tox21) one finds Potency, max response and cytotoxicity data, which are given here for 11 compounds.

“And” between values parts separate entries of the source, which are not always exact repeats. Equal entries are not always repeated. Records with an inconclusive call do not appear. More than one record can exist for a structure, and the calls need not agree. The source made the active and inactive calls. Calls come from the whole dose curve; as a rule, active = well fitted curve in the direction sought with a large enough effect in the repeat runs; inconclusive = weak or mixed curves; inactive = no such curve, though single readings can be large; an effect the other way counts as inactive or inconclusive.

Assay [1] in a line: qHTS RealTime-Glo MT Cell Viability Assay in HEK293 cells - 16 hour (AID 1224872). Note: nearly all actives have a fitted effect of over 50% in size. Note: potency is the fitted concentration of half-maximal effect. Summed up: (§1)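 Luminescence generated by NanoLuc from substrate produced by living HEK293 cells served as the viability signal. Each value reflects the reading at its stated time point during continuous 40 h compound exposure at 37 C.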
(In qHTS, concentration-response curves come from the screen itself.)

A short description of assay [2]: qHTS RealTime-Glo MT Cell Viability Assay in HepG2 cells - 8 hour (AID 1224873). Note: nearly all actives have a fitted effect of over 55% in size. Note: potency is the fitted concentration of half-maximal effect. In short, it runs like this: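 HepG2 cells mixed with RealTime-Glo MT reagents (NanoLuc plus cell-permeant prosubstrate) were seeded at 600 cells/well, incubated 5 h at 37 C/5% CO2, then pinned with compounds in DMSO; nonlytic luminescence tracked viability during 40 h treatment.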
Assay [3] can be described thus: A CellTox Green Cytotoxicity Assay to monitor cytotoxicity in HEK293 cells - 24 hour (AID 1224875). Note: series mostly up to about 77 µM; nearly all actives have a fitted effect of over 45% in size. In short, it runs like this:
(§2)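 Dead-cell fluorescence measured kinetically: asymmetric cyanine dye, HEK293, 600 cells/well, 5 h settle, 23 nL cpd/DMSO, 37 C, reads 0–40 h every 8 h.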

Assay [4] can be described thus: A CellTox Green Cytotoxicity Assay to monitor cytotoxicity in HepG2 cells - 16 hour (AID 1224876). Note: nearly all actives have a fitted effect of over 45% in size. Note: potency is the fitted concentration of half-maximal effect. Summed up: (§3)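 First, HepG2 cells (600/well) mixed with reagent were plated; second, after 5 h at 37 C they received compounds via pintool; third, fluorescence was measured at 0 h through 40 h at 8 h intervals.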
Assay [5] is described as follows: qHTS RealTime-Glo MT Cell Viability Assay in HepG2 cells - 32 hour (AID 1224877). Note: nearly all actives have a fitted effect of over 55% in size. Note: potency is the fitted concentration of half-maximal effect. In short, it runs like this: (§4)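 Tox21 10K library screened in qHTS format on HepG2 cells carrying RealTime-Glo reagents. Compounds were added after a 5 h preincubation, and the luminescent signal from continuous culture was measured repeatedly during 40 h treatment.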
A short description of assay [6]: A CellTox Green Cytotoxicity Assay to monitor cytotoxicity in HepG2 cells - 24 hour (AID 1224878). Note: nearly all actives have a fitted effect of over 45% in size. Note: potency is the fitted concentration of half-maximal effect. Summed up:
as §3

Assay [7] in a line: A CellTox Green Cytotoxicity Assay to monitor cytotoxicity in HepG2 cells - 40 hour (AID 1224879). Note: nearly all actives have a fitted effect of over 40% in size. Note: potency is the fitted concentration of half-maximal effect. In short, it runs like this: as §3
Assay [8] is described as follows: qHTS RealTime-Glo MT Cell Viability Assay in HEK293 cells - 0 hour (AID 1224880). Note: top concentration of the series differs between compounds; nearly all actives have a fitted effect of over 45% in size. In short, it runs like this:
(§5)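 600 HEK293 cells per well, dispensed already mixed with RealTime-Glo MT reagents. Compound dosing came 5 h later. The same wells were read for luminescence at 0, 8, 16, 24, 32 and 40 h of exposure at 37 C.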

Assay [9] can be described thus: A CellTox Green Cytotoxicity Assay to monitor cytotoxicity in HEK293 cells - 32 hour (AID 1224881). Note: nearly all actives have a fitted effect of over 40% in size. Note: potency is the fitted concentration of half-maximal effect. Summed up: as §2
Assay [10] can be described thus: A CellTox Green Cytotoxicity Assay to monitor cytotoxicity in HepG2 cells - 0 hour (AID 1224882). Note: nearly all actives have a fitted effect of over 35% in size. In short, it runs like this: as §3
Assay [11] is described as follows: A CellTox Green Cytotoxicity Assay to monitor cytotoxicity in HepG2 cells - 32 hour (AID 1224883). Note: nearly all actives have a fitted effect of over 50% in size. Note: potency is the fitted concentration of half-maximal effect. In short, it runs like this:
as §3

Assay [12] can be described thus: A CellTox Green Cytotoxicity Assay to monitor cytotoxicity in HEK293 cells - 8 hour (AID 1224884). Note: nearly all actives have a fitted effect of over 35% in size. Note: potency is the fitted concentration of half-maximal effect. Summed up:
as §2

Assay [13] can be described thus: qHTS RealTime-Glo MT Cell Viability Assay in HepG2 cells - 16 hour (AID 1224885). Note: nearly all actives have a fitted effect of over 50% in size. Note: potency is the fitted concentration of half-maximal effect. In short, it runs like this: as §4
Assay [14] can be described thus: qHTS RealTime-Glo MT Cell Viability Assay in HEK293 cells - 8 hour (AID 1224887). Note: nearly all actives have a fitted effect of over 50% in size. Note: potency is the fitted concentration of half-maximal effect. Summed up: as §5
Assay [15] can be described thus: A CellTox Green Cytotoxicity Assay to monitor cytotoxicity in HEK293 cells - 16 hour (AID 1224888). Note: nearly all actives have a fitted effect of over 35% in size. In short, it runs like this: as §2
Assay [16] in a line: qHTS RealTime-Glo MT Cell Viability Assay in HepG2 cells - 0 hour (AID 1224889). Note: nearly all actives have a fitted effect of over 50% in size. Summed up:
as §4

Assay [17] can be described thus: A CellTox Green Cytotoxicity Assay to monitor cytotoxicity in HepG2 cells - 8 hour (AID 1224890). Note: nearly all actives have a fitted effect of over 45% in size. In short, it runs like this:
as §3

Assay [18] is described as follows: qHTS RealTime-Glo MT Cell Viability Assay in HEK293 cells - 24 hour (AID 1224886). Note: nearly all actives have a fitted effect of over 50% in size. Note: potency is the fitted concentration of half-maximal effect. In short, it runs like this:
as §1

Assay [19] in a line: qHTS assay to identify small molecule antagonists of the estrogen receptor alpha (ER-alpha) signaling pathway using the BG1 cell line in the presence of 0.1 nM 17-beta-estradiol - cell viability counter screen (AID 1259241). Note: nearly all actives have a fitted effect of over 40% in size. Summed up: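 VM7Luc4E2 cells (endogenous ER-alpha, 4×ERE-luciferase), hormone-starved 5 days in charcoal-stripped FBS, were treated with compounds plus 0.1 nM 17beta-estradiol for 22 hr at 37C; viability read in same wells as CellTiter-Fluor live-cell protease fluorescence.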

Assay [20] can be described thus: qHTS RealTime-Glo MT Cell Viability Assay in HEK293 cells - 40 hour (AID 1224874). Note: nearly all actives have a fitted effect of over 50% in size. Note: potency is the fitted concentration of half-maximal effect. The following applies: RealTime-Glo luminescence; max response: stronger effect = lower value. In short, it runs like this: as §5
% is set by controls: 0 for no effect and ±100 for the full control effect.

Turning to `COc1ccccc1/C=C/C=O`, the Potency entry in [1], in assay [2], in [3], in assay [4], in [5] and in [6] was “inactive” throughout. The Potency result in assay [7], in assay [8], in [9], in assay [10], in [11] and in assay [12] was “inactive” throughout. Moreover, the Potency result in assay [13], in assay [14], in assay [15], in [16] and in assay [17] was “inactive” throughout.

`CC(C)Oc1ccc2c(=O)c(-c3ccccc3)coc2c1`: the Potency result in assay [2], in assay [3], in assay [4], in assay [5], in assay [6] and in assay [7] was “inactive” in each case. Moreover, the Potency result in assay [8], in [9], in assay [11], in [12], in [13] and in assay [15] was “inactive” each time. The Potency result in assay [16], in [17] and in [19] was “inactive” throughout. The Potency in assay [18] was 12 µM (active).

Regarding `CCC(C)c1ccccc1O` (configuration not stated), the Potency result in assay [1], in [2], in [4], in assay [5], in assay [6] and in assay [8] was “inactive” each time. For the same compound, the Potency entry in assay [12], in [13], in [18], in assay [14], in [16] and in assay [17] was “inactive” throughout. The Potency result in assay [19] is “inactive”. Also, the max response in assay [20] was -13% (inactive) and 2.84% (inactive). The values for the Potency in assay [7] and in [9] were 48.6 µM (active) and 38.6 µM (active), respectively.

For the compound `CN(C)CCC=C1c2ccccc2CCc2ccccc21`, the Potency result in [1], in [2], in [3], in assay [9], in [12] and in [13] was “inactive” throughout. The Potency entry in assay [18], in assay [14], in assay [15], in assay [17] and in assay [19] was “inactive” throughout. Besides, the Potency was 24.5 µM (active) in [4]; “inactive and 49 µM (active)” in [5]; 38.9 µM (active) and 23.9 µM (active) in assay [6]; 55 µM (active) and 43.6 µM (active) and 26.8 µM (active) in assay [7]; 55 µM (active) and 43.6 µM (active) and 26.8 µM (active) in assay [11].

Turning to `O=C(c1ccc(OCCN2CCCCC2)cc1)c1c(-c2ccc(O)cc2)sc2cc(O)ccc12`, the Potency was 19.5 µM (active) and 21.9 µM (active) in assay [1]; 17.4 µM (active) and 21.9 µM (active) and 23.9 µM (active) in assay [20]; 55 µM (active) and 54.9 µM (active) and inactive in [5]; 55 µM (active) and 54.9 µM (active) in [6]; 49 µM (active) and 26.8 µM (active) in assay [7]; 54.9 µM (active) and inactive in assay [9]. Besides, the Potency in assay [11] is 49 µM (active) and 54.9 µM (active); in [18], 19.5 µM (active); in [14], 21.9 µM (active). Moreover, the Potency entry in assay [2], in assay [4], in assay [8], in [10], in assay [12] and in [13] was “inactive” each time. Also, the Potency result in [16] and in assay [17] was “inactive” in each case.

Consider `O=C(Nc1ccc([N+](=O)[O-])cc1Cl)c1cc(Cl)ccc1O`, for which the Potency result in [2], in assay [3], in [8], in assay [10], in assay [12] and in assay [13] was “inactive” in each case. Also, the Potency entry in [14], in [15], in assay [16] and in [17] was “inactive” each time. The Potency is 2.19 µM (active) and 827 nM (active) in assay [20]; “inactive and 29.3 nM (active)” in [4]; 5.49 µM (active) in [6]; 4.9 µM (active) and 2.33 µM (active) in [7]; 38.9 µM (active) in assay [9]; 4.9 µM (active) and 2.93 µM (active) in [11]. For the same compound, the Potency in [18] was 5.49 µM (active) and 1.04 µM (active). The cytotoxicity in assay [6] is 38% [at 15.8 µM] (inactive).

For the compound `CCCCc1oc2ccccc2c1C(=O)c1cc(I)c(OCCN(CC)CC)c(I)c1`, the Potency is 39.2 µM (active) and 21.3 µM (active) in assay [1]; 39.2 µM (active) in [2]; 34.9 µM (active) and 23.9 µM (active) in [20]; 44 µM (active) in assay [4]; 39.2 µM (active) and 23.9 µM (active) in assay [5]; 39.2 µM (active) in assay [6]. For the same compound, the Potency in [7] was 31.1 µM (active) and 26.8 µM (active); in assay [9], 44 µM (active); in assay [13] it was 39.2 µM (active); in assay [18] it was 34.9 µM (active) and 23.9 µM (active). The Potency entry in assay [8], in assay [10], in assay [12], in [16] and in assay [19] was “inactive” in each case.

As for `CC(=O)Oc1ccccc1C(=O)Nc1ncc([N+](=O)[O-])s1`, the Potency result in assay [2], in assay [3], in [4], in assay [5], in assay [6] and in [8] was “inactive” each time. The Potency result in [9], in assay [11], in assay [12], in [13], in assay [14] and in assay [15] was “inactive” each time. For the same compound, the Potency result in assay [16] and in assay [17] was “inactive” throughout. Besides, in assay [7], the Potency is 11.2 µM (active).

`CC1=CCC(C(C)(C)O)CC1` (configuration not stated): the Potency entry in assay [1], in assay [2], in [3], in [5], in assay [8] and in [9] was “inactive” throughout. For the same compound, the Potency result in assay [13], in assay [18], in assay [14], in assay [15], in [16] and in assay [17] was “inactive” throughout. Further, in [19], the Potency entry was “inactive”. Besides, in assay [20], the max response is 3.53% (inactive) and 0% (inactive). Moreover, the Potency entry in [4] is “inactive and 19.5 µM (active)”; in [6], “inactive and 21.9 µM (active)”; in assay [7], “inactive and 21.9 µM (active)”; in assay [12], “inactive and 17.4 µM (active)”.

Take `c1ccncc1`: the Potency entry in assay [1], in assay [2], in [3], in [4], in assay [5] and in [6] was “inactive” in each case. In addition, the Potency entry in [7], in assay [9], in assay [12], in [13], in [18] and in assay [14] was “inactive” each time. The Potency result in assay [15], in assay [16], in assay [17] and in assay [19] was “inactive” in each case. Further, in assay [20], the max response is 5.95% (inactive) and 4.64% (inactive).

Turning to `Oc1ccc(O)cc1`, the Potency entry in assay [2], in assay [3], in [4], in assay [5], in [6] and in assay [7] was “inactive” each time. Besides, the Potency result in [8], in [9], in [10], in assay [11], in [12] and in assay [13] was “inactive” each time. Further, the Potency entry in [14], in assay [15], in assay [16], in assay [17] and in assay [19] was “inactive” throughout.
